Compounds with a hit are over-represented: about 8.3% of the library has one in this group of screens.
SW480 rerep: A quantitative high throughput screen for small molecules that induce DNA re-replication in SW480 colon adenocarcinoma cells | SW480 DNA re-replication, Hoechst DNA content imaging, 48 h | Potency, µM (top dose mostly 46.1 µM), for inactives: top-dose re-replication activation, hits mostly activators | actives 1.8% (n = 340,000) | AID 624297, 2012; further: potency means the concentration at half of the fitted maximal effect; % of control where 0% means no effect; nearly all actives have a fitted effect of over 55% in size
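Quantitative HTS format with DMSO vehicle controls; 48 hr drug incubation at 37 C, then 40 min Hoechst staining and scanning imager measurement at 405 nm excitation.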
BCR signal inh: qHTS Assay to Find Inhibitors of Chronic Active B-Cell Receptor Signaling; ABC-DLBCL IkBa-CBG/CBR reporter, luminescence ratio, 4 h; Potency, µM (series often up to 46.1 µM), without a hit: top-dose activity change, negative = inhibition, most hits filed as inhibitors; actives 0.05% (n = 340,000); active means well fitted inhibition curve with a large enough effect in the signal ratio, with a control signal flat, not every such curve was filed as active; inconclusive means small, poorly fitted or top-dose-only effect, or effect the other way, or a change in a side signal; the % refers to the signal ratio;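 further: potency means the concentration at half of the fitted maximal effect; plate controls were basal doxycycline-induced cells for no effect and cells given 10 µM MG132 for full effect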
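Cell line TMD8 (human ABC DLBCL), stably expressing tet-inducible CBG68-IkBa fusion and CBR; IMDM/0.5% FBS; cpd up to 46 uM; dox induction, 4 h, 37C/5% CO2; dual luminescence; green/red ratio; MG132 control.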
Giardia killer: Small Molecules that selectively kill Giardia lamblia: qHTS; Giardia lamblia trophozoite viability; activity change, % at 7.66 µM, hits read low; actives 0.15% (n = 340,000); in the data active means activity change below about -80%; inconclusive means between about -30% and that limit;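 further: parasites exposed to compound for two days anaerobically before the ATP read; on the % scale 0 is the no-effect control and ±100 the full control effect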
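Trophozoites 100 cells/well + cpd; 48 hrs, 37 deg C, anaerobic. ATPLite 1-Step added, 15-30 min RT, luminescence read (ATP-based viability).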
RORgamma inh: qHTS for inhibitors of ROR gamma transcriptional activity; Drosophila S2 Gal4-RORgamma UAS-luciferase reporter, 20 h; Potency, µM (top dose mostly 53.6 µM), inactives show top-dose activity change, negative = inhibition, hits mostly inhibitors; actives 5.4% (n = 310,000); AID 2551, 2010; further: potency means the concentration at half of the fitted maximal effect; on the % scale 0 is the no-effect control and ±100 the full control effect; nearly all actives have a fitted effect of over 60% in size
Target sequence (P51450 whole entry, looked up, the tested form may be a part): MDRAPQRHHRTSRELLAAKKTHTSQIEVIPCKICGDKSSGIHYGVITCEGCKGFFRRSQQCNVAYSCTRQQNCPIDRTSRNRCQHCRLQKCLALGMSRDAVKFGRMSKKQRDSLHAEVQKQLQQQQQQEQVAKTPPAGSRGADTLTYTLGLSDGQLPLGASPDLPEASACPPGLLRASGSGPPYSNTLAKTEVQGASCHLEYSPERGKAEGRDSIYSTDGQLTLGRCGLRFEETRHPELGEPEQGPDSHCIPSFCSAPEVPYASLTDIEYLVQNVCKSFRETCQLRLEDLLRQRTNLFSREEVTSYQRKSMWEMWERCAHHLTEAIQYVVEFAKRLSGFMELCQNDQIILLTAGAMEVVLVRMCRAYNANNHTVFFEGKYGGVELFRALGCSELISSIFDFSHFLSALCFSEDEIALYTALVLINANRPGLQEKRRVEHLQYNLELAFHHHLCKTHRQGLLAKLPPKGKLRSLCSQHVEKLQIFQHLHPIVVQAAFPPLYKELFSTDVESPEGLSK
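In this cell-based reporter format, copper sulfate (700 uM final) drives Gal4–ROR gamma fusion expression from a metallothionein promoter in Drosophila Schneider cells; compounds preincubated 1 hr, reporter read after 20 hr at ambient temperature.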
VP16 counter: VP16 counterscreen qHTS for inhibitors of ROR gamma transcriptional activity; Drosophila S2 Gal4-VP16 UAS-luciferase, luminescence, 20 h; Potency, µM (top dose mostly 53.6 µM), for inactives: at the top dose activity, negative = inhibition, actives largely listed as inhibitors; actives 3.5% (n = 310,000);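 further: Gal4-VP16 expression switched on by copper sulfate through the metallothionein promoter; potency means the concentration at half of the fitted maximal effect; on the % scale 0 is the no-effect control and ±100 the full control effect; nearly all actives have a fitted effect of over 50% in size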
MCF10A rereplic: A quantitative high throughput screen for small molecules that induce DNA re-replication in MCF 10a normal breast cells | MCF 10A DNA re-replication, Hoechst nuclear intensity, 48 h | Potency, µM (series often up to 46.1 µM), inactives show top-dose activity, positive = re-replication, most hits filed as activators | actives 2.9% (n = 350,000) | AID 624296, 2012; further: potency means the concentration at half of the fitted maximal effect; % of control where 0% means no effect; nearly all actives have a fitted effect of over 50% in size
* hit, by the source's call; ? = inconclusive; . = no result shown; [ ] = dose if it differs, or a comment. Unless noted, the call rests on the fitted dose curve; in most records, active means well fitted curve in the direction sought with a large enough effect; inconclusive means small, poorly fitted or top-dose-only effect, or another doubt; inactive means no such curve, though single readings can be large; an effect the other way counts as inactive or inconclusive.

SMILES | SW480 rerep | BCR signal inh | Giardia killer | RORgamma inh | VP16 counter | MCF10A rereplic
CCCn1nnc(NC(=S)NC(=O)CC)n1 | ? | ? | -0.5 | 7.08µM* | 10µM* | 1.6%
Fc1c(F)c(F)c(/C=N/NC(=S)Nc2cccnc2)c(F)c1F | ? | ? | 1.5 | 2.51µM* | 3.55µM* | 11.2µM*
CC(=O)N1N=C(c2ccccc2)CC1c1cn(Cc2ccccc2)c2ccccc12 (centres undefined) | ? | -0.1% | -2.5 | ? | ? | 20.6µM*
CN(C)/C=C1/C=C(c2ccccc2)OC1=O | ? | 0.9% | -23.3 | 6.2% | -15.7% | 18.4µM*
CC(C)(C)c1ccc(C(=O)CC(=O)c2cc(Cl)ccc2O)cc1 | ? | 15.4% | 8.9 | 11.2µM* | ? | ?
O=C1N/C(=C/c2ccc(N3CCOCC3)o2)C(=O)N1c1cccc(Cl)c1 | 4.61µM* | ? | 31.2 | 3.55µM* | 4.47µM* | ?
O=C(O)c1ccc(N2C(=O)c3ccc(C(=O)c4cccc([N+](=O)[O-])c4)cc3C2=O)cc1 | 1.6% | 1.0% | 6.5 | -18.3% | -8.2% | -2.1%
Cc1cccc(/C=N/NC(=O)c2cccc([N+](=O)[O-])c2)n1 | ? | -0.8% | -15.1 | -14.5% | 1.7% | 8.9%
C=CCOc1cccc(C(=O)Nc2ncn[nH]2)c1 | -4.6% | -0.8% | -11.8 | 22.4µM* | ? | 1.8%
CC(C)(C)OC(=O)N(Cc1ccccc1)Cc1cccc(OCc2cccc(NC(=O)c3ccccc3)c2)c1 | -56.9% | . | 4.6 | . | . | 0.291µM*
CCc1ccc(NC(=O)CCCN2C(=S)NC(C)(C)CC2C)cc1 (centres undefined) | -2.7% | -9.5% | -25.2 | 4.47µM* | ? | 8.5%
Nc1nc(CCl)nc(Nc2cccc3ccccc23)n1 | ? | ? | -1.8 | 11.2µM* | 10µM* | ?
Cc1nc(=S)c2c([nH]1)-c1ccccc1CC21CCCCC1 | -12.0% | 12.0% | -20.7 | 0.199µM* | 1µM* | 1.9%
CC(NC(=O)C(=O)NCCN1CCN(C(=O)c2ccccc2Br)CC1)c1ccccc1 (centres undefined) | -14.4% | 2.9% | 21.2 | 7.2% | -5.4% | -26.6%
CCC(C(=O)N1CCC(C(N)=O)CC1)n1nc(C)n2c(cc3occc32)c1=O (centres undefined) | -3.5% | -8.3% | -3.1 | -26.2% | -0.4% | 1.0%
O=C(N/N=C/c1cc(Cl)c(O)c(Cl)c1)c1cc2c(ccc3ccccc32)o1 | 14.6µM* | ? | -8.5 | -2.9% | -13.9% | ?
Cc1ccc(S(=O)(=O)N(C)C)cc1NC(=O)C(C)Sc1ccccc1 (centres undefined) | -5.4% | 0.0% | 5.7 | -0.2% | 11.2% | 19.3%
COc1cccc(O)c1CN1CCC(Oc2ccc(C(=O)NCc3ccccn3)cc2)CC1 | -15.9% | 0.3% | -20.9 | -21.7% | -11.1% | 1.9%
COCCn1c(SCC(=O)Nc2cccc(OC)c2)nnc1-c1ccc(Cl)cc1 | -2.5% | 1.5% | 5.2 | -5.2% | 1.4% | 19.3%
Cc1cc(=O)n2c(C(=O)Nc3ccc(C(=O)OC(C)C)cc3)c(C(=O)Nc3ccccc3)sc2n1 | -81.3% | 1.7% | -9.6 | -2.0% | -24.5% | 16.4µM*
Cc1ccccc1NC(=S)NC(C)CCc1ccccc1 (centres undefined) | 5.9% | 7.1% | 24.1 | 4.47µM* | 3.55µM* | -2.3%
Cc1ccc(OCC(=O)NCCc2nc3ccccc3[nH]2)c(C)c1 | -6.9% | 0.7% | 0.3 | 0.7% | -5.8% | 0.4%
Cc1ccc(NC(=O)c2cc(-c3cccs3)nc3ccccc23)nc1 | 20.4% | ? | -13.3 | -22.7% | 20.8% | 22.2%
CCCCCCC1(C)NC(c2ccc3c(c2)OCO3)=CC(c2cc(Br)ccc2O)N1 (centres undefined) | . | . | 3.9 | . | . | .
